These results are taken from PubChem BioAssay AID1979 (Broad Institute, 2009).

Structures are written as SMILES. Among all 300,000 compounds or so, about 1,700 (0.57%) were called active. About 2% were inconclusive and are not listed. This is one part of a sample in which actives are shown more often than they occur.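 How the source made its calls: active means growth inhibition above about 58% in most replicates (limit read from the data, passing the limit was not always enough); inconclusive means exactly half the replicates above a set limit; inactive means most replicates below a set limit.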

A short description of the assay: C. albicans growth inhibition with fluconazole, primary screen, CaCi-2 strain, Alamar Blue fluorescence (AID 1979).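 Further: all wells also contain fluconazole at 8 µg/ml as a sub-toxic cotreatment; 0% = median of DMSO wells and 100% = median of geldanamycin control wells.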 The conditions noted are these: C. albicans CaCi-2 (fluconazole-resistant clinical isolate) + fluconazole, 48 h, active compounds read high, concentration not given here.
Turning to `CC1=CC(=Cc2sc3ccccc3[n+]2C)C=C(C)O1`, the growth inhibition was 103% (active).

As to `Cc1cccc(-n2c(O)c(/C=N/N3CCOCC3)c(=O)[nH]c2=S)c1`, the growth inhibition was 12.2% (inactive).

For `COc1ccc(S(=O)(=O)NCc2ccc(C(=O)N3CCC4(CC3)OCCO4)cc2)cc1`, the growth inhibition is -9.32% (inactive).

On to `Cc1cccc(-n2c(O)c(C=NC34CN5CN(CN(C5)C3)C4)c(=O)[nH]c2=O)c1`, for which the growth inhibition was -4% (inactive).

With `COc1ccccc1C1=NCc2nnc(CSC)n2-c2ccc(Cl)cc21`, the growth inhibition is 2.88% (inactive).

As to `CNCC(O)c1cc(F)c(OCc2ccccc2)c(OCc2ccccc2)c1F` (stereo not given), the growth inhibition was -32.5% (inactive).

For `Cc1cc2ccccn2c1C(C[N+](=O)[O-])c1c(F)cccc1Cl` (stereo not given), the growth inhibition is 88.5% (active).

For the compound `C=CCN1C(=O)NC(=O)/C(=C/c2ccc(OCC(=O)Nc3ccc(C)cc3)cc2)C1=O`, the growth inhibition is -16.2% (inactive).

In the case of `COc1ccccc1NC(=O)N1C[C@@H]2C[C@@H](C1)c1cccc(=O)n1C2`, the growth inhibition was 7.25% (inactive).

`C/C(=N/O)c1ccc2ccc3ccccc3c2c1`: the growth inhibition is -4.17% (inactive).

For `O=C(Cc1ccccc1)N1CCN(C2CCCCCC2)CC1`, the growth inhibition is -12% (inactive).

With `Cc1nn(-c2ccccc2)c(C)c1NC(=O)COC(=O)Cc1ccccc1`, the growth inhibition was -2.49% (inactive).

Consider `CC(C)(C)c1ccc(OC(=O)N2CCCCC2)cc1`, for which the growth inhibition was 11.1% (inactive).

On to `Cc1cccc(-n2c(O)c(C=Nc3ccccc3N)c(=O)[nH]c2=O)c1`, for which the growth inhibition is 103% (active).

`CC1=C(C(=O)Nc2ccccc2)SCCO1`: the growth inhibition is 0.0228% (inactive).
